Test results reported in PubChem BioAssay (NCATS).
Records with an inconclusive call do not appear. Active and inactive are the calls of the source. Unless noted, the call rests on the fitted dose curve; in most records, active means well fitted curve in the direction sought with a large enough effect; inconclusive means small, poorly fitted or top-dose-only effect, or another doubt; inactive means no such curve, though single readings can be large; an effect the other way counts as inactive or inconclusive.

How the values were obtained:
[1] = target: Cytochrome P450 3A4 (Homo sapiens) (UniProt P08684); test: qHTS Assay for Activators of Cytochrome P450 3A4 (AID 885); further: nearly all actives have a fitted effect of over 65% in size
Outline: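 CYP3A4 activity: Luciferin-PPXE O-dealkylation, 25uM substrate, 200mM KPO4, RT throughout. Read-out is luciferase luminescence; higher values reflect activation.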

[2] = MultiTox-Fluor Cytotoxicity Assay - LYMP1-001 - Live Cells (AID 947); further: potency means the concentration at half of the fitted maximal effect
[3] = MultiTox-Fluor Cytotoxicity Assay - LYMP1-002 - Dead Cells (AID 960); further: potency means the concentration at half of the fitted maximal effect; nearly all actives have a fitted effect of over 60% in size
Outline: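 Cells were plated, rested 5 hr, then treated with compound dilution series for 16 hr at 37 C. After adding substrate reagent and 60 min at room temperature, dead-cell protease fluorescence gave concentration-response curves fitted by the Hill equation.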

[4] = MultiTox-Fluor Cytotoxicity Assay - LYMP1-003 - Live Cells (AID 962); further: potency means the concentration at half of the fitted maximal effect
Outline: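 Acute cytotoxicity is scored as a drop in live-cell protease activity in human lymphoblastoid LYMP1-003 cells after 16 hr compound exposure at 37 C. AC50 values come from Hill-equation modelling of concentration-response data.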

[5] = Cell Viability - LYMP1-003 - Assay at 24 hr (AID 963); further: potency means the concentration at half of the fitted maximal effect
Outline: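 Cytotoxicity is scored as a concentration-dependent fall in ATP-linked luciferase signal in human lymphoblastoid LYMP1-003 cells treated 24 hr at 37 C in complete culture medium.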

[6] = Cell Viability - LYMP1-003 - Assay at 40 hr (AID 964); further: potency means the concentration at half of the fitted maximal effect; nearly all actives have a fitted effect of over 60% in size
Outline: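 Luminescent ATP signal (CellTiter-Glo) served as the viability read-out after 40 hr compound treatment of human lymphoblastoid LYMP1-003 cells at 37 C. Decreases in ATP were fitted with the Hill equation to give AC50.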

[7] = Cell Viability - LYMP2-004 (AID 966); further: potency means the concentration at half of the fitted maximal effect; nearly all actives have a fitted effect of over 65% in size
Outline: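 qHTS cytotoxicity: human lymphoblastoid line, 24 hr compound treatment, 37 C, complete medium. Viability read as cellular ATP via luciferase luminescence; tetraoctylammonium bromide served as positive control.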

[8] = Cell Viability - LYMP2-005 (AID 967); further: potency means the concentration at half of the fitted maximal effect
Outline: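 Acute cytotoxicity is scored as a concentration-dependent drop in intracellular ATP in human lymphoblastoid LYMP2-005 cells after 24 h compound treatment. ATP is quantified by luciferase luminescence, and AC50 is derived by Hill-equation modelling.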

[9] = Cell Viability - LYMP2-013 (AID 970); further: potency means the concentration at half of the fitted maximal effect; nearly all actives have a fitted effect of over 55% in size
Outline: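 Cytotoxicity is scored as a concentration-dependent drop in intracellular ATP in human lymphoblastoid cells after 24 hr compound exposure at 37 C. ATP is quantified by luciferase luminescence, and AC50 values come from Hill-equation modeling.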

[10] = Cell Viability - LYMP2-017 (AID 972); further: potency means the concentration at half of the fitted maximal effect; nearly all actives have a fitted effect of over 55% in size
Outline: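 Cytotoxicity is scored as a concentration-dependent drop in cellular ATP in a human lymphoblastoid line after 24 hr treatment at 37 C. Values are AC50s from Hill-equation modelling.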

[11] = Cell Viability - LYMP2-021 (AID 974);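 further: potency means the concentration at half of the fitted maximal effect; compound exposure lasts 24 hours at 37 °C; nearly all actives have a fitted effect of over 55% in size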
Outline: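 Loss of cellular ATP, measured with a luciferase-based CellTiter-Glo readout, serves as the toxicity signal in human lymphoblastoid cells treated for 24 hours at 37 C. Potency is reported as AC50 from a standard Hill model.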

[12] = Cell Viability - LYMP2-025 (AID 976); further: potency means the concentration at half of the fitted maximal effect
Outline: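 Acute cytotoxicity is scored as a concentration-dependent fall in intracellular ATP, measured by luciferase luminescence, in human lymphoblastoid LYMP2-025 cells exposed to compound for 24 hours at 37 C. AC50 values come from standard Hill fits.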

[13] = Cell Viability - LYMP2-006 (AID 978); further: potency means the concentration at half of the fitted maximal effect; nearly all actives have a fitted effect of over 60% in size
Outline: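 Cells are seeded at 2500 per well and rested 5 hr at 37 C. Compounds are added across a concentration series for 24 hr at 37 C, after which ATP is quantified by luciferase luminescence.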

[14] = Cell Viability - LYMP2-007 (AID 979);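 further: potency means the concentration at half of the fitted maximal effect; cells exposed to compound for 24 h before reading; nearly all actives have a fitted effect of over 60% in size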
Outline: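 Cells are seeded at 2500 per well and rested 5 hr. Compounds are then added over a concentration series for 24 hr at 37 C. CellTiter-Glo is added for 30 min at room temperature before luminescence reading.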

[15] = Cell Viability - LYMP2-008 (AID 980)
Outline: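 Cells seeded at 2500/well and rested 5 hr at 37 C; compounds added over a concentration range and incubated 24 hr at 37 C; CellTiter-Glo added, 30 min at room temperature; luminescence read and AC50 fitted with Hill model.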

[16] = Cell Viability - LYMP2-010 (AID 981); further: potency means the concentration at half of the fitted maximal effect; nearly all actives have a fitted effect of over 55% in size
Outline: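 Steps: seed 2500 LYMP2-010 cells per well; incubate 5 hr at 37 C; add compound; incubate 24 hr at 37 C; add CellTiter-Glo, wait 30 min at room temperature; read luminescence. Concentration-response fitted to Hill equation for AC50.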

[17] = Cell Viability - LYMP2-012 (AID 982)
[18] = Cell Viability - LYMP2-016 (AID 984)
Outline: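 Cells were seeded at 2500 per well and rested 5 hr before a 24 hr compound exposure at 37 C. Viability was then gauged as cellular ATP by luciferase luminescence, with AC50 values fitted to the Hill equation.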

[19] = Cell Viability - LYMP2-018 (AID 985); further: potency means the concentration at half of the fitted maximal effect; nearly all actives have a fitted effect of over 50% in size
Outline: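 Seed 2500 lymphoblastoid cells per well, incubate 5 hr at 37 C, add compound and incubate 24 hr at 37 C, add CellTiter-Glo, wait 30 min at room temperature, then read luminescence.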

[20] = Cell Viability - LYMP2-020 (AID 986)
Outline: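 Seed 2500 cells per well and incubate 5 hr at 37 C. Add compounds at a concentration series and incubate 24 hr at 37 C. Add CellTiter-Glo, wait 30 min at RT, read luminescence, and fit a Hill curve for AC50.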

[21] = Cell Viability - LYMP2-026 (AID 989); further: potency means the concentration at half of the fitted maximal effect; nearly all actives have a fitted effect of over 50% in size
Outline: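 Cells are seeded at 2500 per well and held 5 hr at 37 C. Compounds are added in concentration series for 24 hr, then CellTiter-Glo reagent is applied and luminescence read.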

[22] = Cell Viability - LYMP1-002 - Assay at 40 hr (AID 994)
Outline: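 Cells are plated at 2500 per well and rested 5 hr at 37 C. Compounds are added and incubated 40 hr at 37 C. CellTiter-Glo reagent is added for 30 min at room temperature before luminescence is read.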

[23] = target: Bile acid receptor (Homo sapiens) (UniProt Q96RI1); test: qHTS assay for small molecule agonists of farnesoid X receptor signaling (AID 588527; calls by dose curve;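 further: series mostly up to about 77 µM; 0% = vehicle basal and 100% = reference agonist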); settings: HEK293T FXR-UAS-bla, beta-lactamase ratio, 16 h; activation: stronger effect = higher value
Outline: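 FXR-UAS-bla HEK293T, 10% dialyzed FBS; cpds up to 92 uM titration, 16 h 37 C; CCF4 dye 2 h RT; fluorescence. Normalized to chenodeoxycholic acid 100 uM (100%) and DMSO (0%); Hill fit gives EC50, efficacy.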

[24] = qHTS assay for small molecule agonists of the antioxidant response element (ARE) signaling pathway measured by Nrf2-dependant transcriptional activity (AID 720636; active means well fitted curve in the direction sought with a large enough effect in the repeat runs; an effect the other way counts as inactive or inconclusive; further: % of control where 0% means no effect)
Outline: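 ARE-luc HepG2 cells carrying an Nrf2-responsive luciferase reporter were plated in medium with 1% dialyzed FBS, left 6 hr at 37 C to attach, then exposed to compound for 16 hr. Luciferase luminescence was read after ONE-Glo addition.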

[25] = qHTS assay for small molecule antagonists of the retinoid-related orphan receptor gamma (ROR-gamma) signaling pathway - cell viability counter screen (AID 720652; active means well fitted curve in the direction sought with a large enough effect in the repeat runs; an effect the other way counts as inactive or inconclusive;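 further: potency means the concentration at half of the fitted maximal effect; compound exposure lasted 16 hr before ATP read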)
Outline: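 Steps: seed CHO cells bearing TET-inducible ROR and ROR response element-luciferase; rest 5 hr at 37 C; add compound, then doxycycline; incubate 16 hr; add CellTiter-Glo and read luminescence as ATP-based viability.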

[26] = qHTS assay for small molecule agonists of the antioxidant response element (ARE) signaling pathway measured by Nrf2-dependant transcriptional activity - cell viability counter screen (AID 720653; active means well fitted curve in the direction sought with a large enough effect in the repeat runs; an effect the other way counts as inactive or inconclusive; further: potency means the concentration at half of the fitted maximal effect); settings: ARE-bla HepG2 viability, CellTiter-Glo ATP luminescence, 16 h; max response: stronger effect = lower value
Outline: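 ARE-bla HepG2 cells treated with compounds for 16 h at 37C; this counter screen measures viability as intracellular ATP by CellTiter-Glo luminescence after 30 min at room temperature.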

Sequence of Cytochrome P450 3A4 (Homo sapiens) (P08684 whole entry, looked up): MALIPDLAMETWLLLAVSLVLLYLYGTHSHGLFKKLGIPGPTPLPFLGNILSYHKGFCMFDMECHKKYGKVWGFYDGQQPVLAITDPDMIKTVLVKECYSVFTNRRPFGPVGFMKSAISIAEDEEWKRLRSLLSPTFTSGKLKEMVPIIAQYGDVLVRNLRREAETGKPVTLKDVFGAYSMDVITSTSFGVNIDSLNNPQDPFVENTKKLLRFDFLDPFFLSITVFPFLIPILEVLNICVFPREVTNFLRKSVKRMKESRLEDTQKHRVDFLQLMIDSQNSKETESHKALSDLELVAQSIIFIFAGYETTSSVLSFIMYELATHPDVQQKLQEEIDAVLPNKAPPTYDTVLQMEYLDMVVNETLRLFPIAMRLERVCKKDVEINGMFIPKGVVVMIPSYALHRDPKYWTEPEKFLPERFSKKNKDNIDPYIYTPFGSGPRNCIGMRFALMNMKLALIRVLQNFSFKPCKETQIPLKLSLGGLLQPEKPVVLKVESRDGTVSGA
Sequence of Bile acid receptor (Homo sapiens) (Q96RI1 whole entry, looked up): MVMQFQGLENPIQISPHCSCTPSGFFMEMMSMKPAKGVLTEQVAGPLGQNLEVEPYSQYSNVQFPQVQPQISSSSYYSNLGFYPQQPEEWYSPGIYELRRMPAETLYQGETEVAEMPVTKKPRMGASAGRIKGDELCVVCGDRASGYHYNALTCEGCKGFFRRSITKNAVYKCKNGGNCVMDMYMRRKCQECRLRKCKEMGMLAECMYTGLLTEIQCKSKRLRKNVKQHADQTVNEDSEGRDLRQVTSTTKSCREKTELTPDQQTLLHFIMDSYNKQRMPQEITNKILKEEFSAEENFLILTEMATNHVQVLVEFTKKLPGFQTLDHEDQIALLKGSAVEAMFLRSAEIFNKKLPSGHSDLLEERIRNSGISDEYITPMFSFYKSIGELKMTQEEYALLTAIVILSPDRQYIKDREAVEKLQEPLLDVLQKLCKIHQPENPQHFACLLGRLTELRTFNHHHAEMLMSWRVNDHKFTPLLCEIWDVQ

CC/C(=C(\c1ccccc1)c1ccc(OCCN(C)C)cc1)c1ccc(O)cc1
active: Potency [2] 50.1 µM | Potency [3] 31.6 µM | Potency [4] 50.1 µM | Potency [5] 50.1 µM | Potency [6] 50.1 µM | Potency [7] 50.1 µM | Potency [8] 50.1 µM | Potency [9] 50.1 µM | Potency [10] 39.8 µM | Potency [11] 50.1 µM | Potency [12] 50.1 µM | Potency [13] 39.8 µM | Potency [14] 50.1 µM | Potency [15] 50.1 µM | Potency [16] 50.1 µM | Potency [17] 50.1 µM | Potency [18] 50.1 µM | Potency [19] 39.8 µM | Potency [20] 50.1 µM | Potency [21] 39.8 µM | Potency [22] 50.1 µM | Potency [25] 75 µM | Potency [26] 70.8 µM
inactive: Potency [1] | activation [23] 1.2% | Potency [24]
